# Values joined by “and” are separate entries in the source; they are usually repeats but may differ in a detail not shown here. Equal values may be shown once. The whole screen tested about 420,000 compounds, of which about 64,000 (15%) were called active. Inconclusive results (about 27%) are left out. Not all results are given here. A number with no mark means an inactive call. The call rests on the fitted dose curve; in most records, active means well fitted inhibition curve with a large enough effect; inconclusive means small, poorly fitted or top-dose-only effect; inactive means flat fitted curve, though single readings scatter.
# Assay: qHTS for Inhibitors of human tyrosyl-DNA phosphodiesterase 1 (TDP1): qHTS in cells in absence of CPT; further: nearly all actives have a fitted effect of over 55% in size
# Conditions: DT40 Tdp1-/- hTDP1 cells, no CPT, ATP luminescence, 48 h; activity change, negative = growth inhibition: at 46.2 µM (top of the series)
# Procedure, shortened: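 Chicken DT40 Tdp1-/- cells complemented with human TDP1, screened without camptothecin (DMSO vehicle only), 400 cells/well. Compounds pin-transferred, cells incubated at 37 °C for at least 48 hr. Growth read as ATP-dependent luminescence (CellTiter-Glo, 30 min at RT).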
# On the % scale 0 is the no-effect control and ±100 the full control effect; potency means the concentration at half of the fitted maximal effect.
SMILES,"activity change, negative = growth inhibition",Potency
CC(C)CNC(=O)C(=O)NCC(c1ccc2c(c1)OCO2)N1CCOCC1 (stereo unspecified),-1.74%,
COc1ccccc1NC(=O)C(CC(=O)O)Cc1cc(C)cc(C)c1 (stereo unspecified),3.58%,
COc1ccc(-n2nnnc2SCC(=O)NCc2cccs2)cc1,4.79%,
CCOc1ccc(NC(=O)c2ncoc2-c2ccco2)cc1,-37.2%,
Cc1onc(-c2ccccc2Cl)c1C(=O)OCc1nnc(-c2ccccc2)o1,,23.1 µM (active)
COc1ccc(C(O)(C2CCCCC2)C(CN2CCCC2)c2ccccc2)cc1 (stereo unspecified),,18.4 µM (active)
COc1ccc(CN2C(=O)C(CC(=O)NCCN3CCOCC3)CC(C(=O)N(C(C)C)C(C)C)=C2C)cc1 (stereo unspecified),-2.68%,
CCOC(=O)CNC(=O)CN1C(=O)CCSc2ccccc21,1.6%,
CC1(C(=O)O)CCN1C(=O)/C=C/c1ccccc1 (stereo unspecified),-14.2%,
COc1cccc(-c2cc(C(=O)N/N=C/c3ccc(OC)c(COC(C)=O)c3)c3ccccc3n2)c1,,2.06 µM (active)
COc1ccc(CCNc2nc3ccc(C)cc3n3cnnc23)cc1OC,,16.4 µM (active) and 23.1 µM (active)
CCCCNC(=O)CCn1nc(-c2ccc(Cl)cc2)ccc1=O,-2.25%,
Cc1ccc(S(=O)(=O)N2CCOCC2)cc1NC(=O)c1ccncc1,-13.4%,
C/C(N)=C(/C#N)C(=O)COC(=O)C1CCN(C(=O)c2ccc(Cl)cc2)CC1,-29.6%,
CCOc1ccc(OCC)c(NC(=O)CCS(=O)(=O)c2ccc(C)cc2)c1,-22.3%,
CC1CCCN(CC(=O)Nc2cc(Cl)ccc2Oc2ccccc2)C1 (stereo unspecified),,16.4 µM (active)
CCn1c(Cc2ccccc2)nnc1SCC(=O)Nc1ccccc1,-13%,
CCOc1cc(C2C(C(=O)c3ccco3)=C(O)C(=O)N2Cc2ccccc2)ccc1O (stereo unspecified),-10.7%,
Cc1ccc(CNC(=O)Cn2cnc(S(=O)(=O)N3CCCCC3)c2)o1,-18.7%,
CN(C)c1cc[n+](Cc2ccccc2)cc1,,0.411 µM (active)
COc1cccc(OCC(=O)NNC(=O)c2cnccn2)c1,-29.3%,
CCCc1nc(-c2ccccc2O)n(-c2ccccc2)n1,-28.1%,
Cc1[nH]c2ccc(C(=O)N3CCN(C)CC3)cc2c1C,-6.28%,
CCOC(=O)c1nc(C)n(-c2ccc(Cl)cc2Cl)n1,-12.1%,
O=C(NCCC1CCCCN1S(=O)(=O)c1ccc(F)cc1)C(=O)NC1CC1 (stereo unspecified),-3.26%,
Cc1nn(-c2ccccc2)c(C)c1NC(=O)COC(=O)c1cc(Cl)ccc1O,-6.13%,

SMILES,"activity change, negative = growth inhibition",Potency
CC(OC(=O)CCc1nc(=O)c2ccccc2n1C)C(=O)NCc1ccc2c(c1)OCO2 (stereo unspecified),-8.86%,
CCc1cccc(CC)c1NC(=O)Cn1c(=O)c(-c2cc(C)ccc2NC(C)=O)nc2ccccc21,1.16%,
Cc1ccc(C(=O)COC(=O)CCN2C(=O)C3C4CC(C(Br)C4Br)C3C2=O)cc1 (stereo unspecified),2.81%,
O=C(NCc1ccccc1)C1CCN(S(=O)(=O)c2ccc3[nH]c(=O)ccc3c2)CC1,6.07%,
O=C(NCCCNCc1ccccc1)c1ccc(/C=N/O)nc1,3.22%,
COc1ccc2c(CC(=O)NNC(=O)c3ccccc3F)coc2c1,-3.08%,
CN=C1SC(C(=O)O)CC(=O)N1C (stereo unspecified),1.26%,
NC(=O)C1(N2CCCCC2)CCN(C(=S)Nc2ccc(Cl)cc2)CC1,-6.42%,
Cc1ccc(S(=O)(=O)NCC(C)NS(C)(=O)=O)cc1 (stereo unspecified),-8.89%,
CCOC(=O)C1=C(c2ccc(OC)cc2)C(=O)c2ccccc2C1=O,,1.46 µM (active)
c1ccc(C(c2ccccc2)N2CCN(Cc3nnnn3C3CCCCC3)CC2)cc1,,20.6 µM (active)
Cc1cc(NS(=O)(=O)c2ccc(NC(=O)c3ccccc3C)cc2)nc(C)n1,6.45%,
CCOC(=O)c1c(S(=O)(=O)N2CCCC(C(=O)NCc3cccc(C)c3)C2)c(C)n(C)c1C (stereo unspecified),-4.19%,
CN1CCN(c2ccc(NC(=O)c3cc(Cl)c4c(c3)OCCO4)cc2)CC1,,29.1 µM (active)
Cc1ccc2oc(C(=O)Nc3ccc(S(=O)(=O)N4CCCCCC4)cc3)cc(=O)c2c1,-20%,
O=C(/C=C/c1ccco1)NC(=S)Nc1ccccc1Br,-12.9%,
Cn1c(=O)c2c(nc(N3CCOCC3)n2CCNC2=NCCC2)n(C)c1=O,-1.9%,
COC(C)C(C(=O)OCC1=CCN2CC[C@H](O)[C@@H]12)C(C)C (stereo partly specified),-18.8% [at 9.04 µM],
O=[N+]([O-])c1cc(S(=O)(=O)Nc2cccc(Cl)c2)ccc1N=Nc1c(O)[nH]c2ccccc12,,25.9 µM (active)
O=C(COC(=O)C12CC3CC(CC(C3)C1)C2)NCc1ccco1,-3.59%,
CC(C)Oc1ccc(/C=N/NC(=O)c2nnn(-c3nonc3N)c2CN(C)C2CCCCC2)cc1,-11.7%,
COc1cc2c(cc1OC)/C(=C/C(=O)c1ccc(NC(C)=O)cc1)NCC2,-28.9%,
CCOC(=O)C1=C(COC(=O)[C@H](C)NS(=O)(=O)c2ccccc2F)NC(=O)NC1C (stereo partly specified),-3.81%,
Cc1c(S(=O)(=O)O)oc2c1C(=O)C(=O)c1c-2ccc2c1CCCC2(C)C,-8.76%,
CC(C)(C)c1ccc(C(=O)N2CCN(CCNC(=O)C(=O)Nc3ccc(F)cc3)CC2)cc1,,10.3 µM (active)
CC(=O)c1c(N2CCOCC2)nc(=S)n(-c2cc(C)ccc2C)c1C,-13.9%,

SMILES,"activity change, negative = growth inhibition",Potency
CCCc1cc(=O)oc2c(C)c(OCC(=O)Nc3ccccn3)ccc12,-16%,
CC1=C(C(=O)Nc2cc(C)ccn2)C(c2cnn(C)c2)C2=C(CC(c3ccccc3)CC2=O)N1 (stereo unspecified),-9.41%,
CCOC(=O)c1ccc(NC2Nc3cc(C)nn3S2)cc1 (stereo unspecified),,inactive
O=S(=O)(NC1CCCCC1)c1ccc(F)c2ccccc12,-15.1%,
CCc1ccc(S(=O)(=O)Nc2ccc(C)c(NS(C)(=O)=O)c2)cc1,-1.78%,
COc1ccc(OC)c(Nc2nc(-c3ccc(O)c(O)c3)cs2)c1,,1.16 µM (active)
CCOc1ccc2nc(NC(=O)c3cc([N+](=O)[O-])ccc3N3CCOCC3)sc2c1,,18.4 µM (active)
CCCCN1C(=O)C(CC(=O)NCc2cccs2)CC(C(=O)N2CCOCC2)=C1C (stereo unspecified),-0.267%,
Cc1nn(Cc2ccccc2)c2c1C(c1ccccc1)C(C#N)=C(N)O2 (stereo unspecified),,25.9 µM (active)
Cc1csc(/N=C/N(C)C)c1C#N,-18%,
COC(=O)/C(=C1\Oc2ccc(C(C)(C)C)cc2S1)C(F)(F)F,-21.9%,
CC(=O)Nc1ccc(S(=O)(=O)NC2(C(F)(F)F)C(=O)NC(C)=C2C#N)cc1 (stereo unspecified),-6.96%,
CCCCn1c(N)c(N2CCOCC2)c(=O)n(CC(=O)NCCc2ccccc2)c1=O,28.4%,
COc1cc(C(=O)N2CCN(C3CCC(C)CC3)CC2)cc(OC)c1OC (stereo unspecified),5.51%,
Cc1noc(C)c1S(=O)(=O)N(C)C[C@H]1Oc2ccc(NC(=O)C3CCCCC3)cc2C(=O)N([C@H](C)CO)C[C@@H]1C,-13.7%,
Cc1ccc(OCCNC(=O)CN2C(=O)NC3(CCCC3)C2=O)cc1,-13.8%,
Cc1ccc(S(=O)(=O)N2[C@@H](c3ccccc3F)C(C(=O)O)=CC[C@H]2c2ccc(Cl)cc2)cc1,-17.6%,
Cc1cccc(NC(=O)c2cccnc2Cl)n1,21.4%,
C=CCn1c(=NC(=O)c2ccc(S(=O)(=O)N3CCCC3)cc2)sc2cc(NC(C)=O)ccc21,-26.4%,
COc1cccc(CNC(=O)C(NS(=O)(=O)c2ccc3nc(C)sc3c2)C(C)C)c1 (stereo unspecified),-22.3%,
COc1ccc(C(=O)N(Cc2ccc(N(C)C)cc2)C2CCS(=O)(=O)C2)cc1 (stereo unspecified),-15%,
Cc1ccc(C(C)C)c(OCCSc2nc3ccccc3n2CC(=O)O)c1,-2.5%,
Cc1c(NC(=O)CN2C(=O)C(=O)N(Cc3ccccc3)C2=O)c(=O)n(-c2ccccc2)n1C,7.02%,
O=C1OCCN1C(=O)[C@H]1[C@H](c2ccccc2)C(c2ccc(F)cc2)=NN1c1ccccc1,-3.74%,
COc1ccc(-c2nc(CCNC(=O)c3ccc(Br)o3)cs2)cc1,,20.6 µM (active) and 18.4 µM (active)
Cc1cc(C(=O)N/N=C/c2ccccc2[N+](=O)[O-])c(C)o1,-20.6%,

SMILES,"activity change, negative = growth inhibition",Potency
O=C(Nc1cccc(F)c1)N1C2CCC1CC(O)(c1cccnc1)C2 (stereo unspecified),-5.57%,
CC(C)c1ccc(NC(=O)Cn2ncc3ccccc32)cc1,-26.9%,
CCCN(CCC)CCCNC(=O)Cn1cc2c(n1)-c1c(oc(C(=O)N3CCCC3)c1C)CC2,-14.5%,
CCn1c2ccccc2c2nnc(N3CCN(c4cc(C)ccc4C)CC3)nc21,2.65%,
Cc1cc(=O)oc2c3c(cc(OCC(=O)N[C@H](C(=O)O)c4ccccc4)c12)OC(C)(C)CC3,-17.6%,
COc1cccc(/C=C/c2ccc3ccccc3n2)c1OC(C)=O,,16.4 µM (active)
CN(C)CCNC(=O)/C(=C/c1cccc([N+](=O)[O-])c1)NC(=O)c1ccccc1,2.73%,
COC(=O)c1ccc(/C=N/NC(=O)C(=O)N2CCCCCC2)cc1,-15.6%,
CCOc1ccc(NC(=O)c2c(NC(=O)Cc3ccccc3)sc3c2CCCCC3)cc1,,20.6 µM (active)
COc1ccccc1CNC(=O)COC(=O)c1sc(C)nc1C,-17.9%,
O=C(CSC1CC(=O)N(CCc2ccccc2)C1=O)Nc1ccc(Cl)cc1 (stereo unspecified),-19.9%,
COc1cc(OC)cc(C(=O)NCC(=O)N2CCCCCCC2)c1,3.53%,
COc1cccc2cc(-c3nc(Cl)c4c5c(sc4n3)CC(C)CC5)c(=O)oc12 (stereo unspecified),-0.111%,
O=C(Cn1c(=O)nc(-c2ccccc2)c2cc(Cl)ccc21)NCc1ccc(Cl)cc1,,23.1 µM (active)
Cc1ccccc1S(=O)(=O)N1[C@@H](c2cccc(Cl)c2)C(C(=O)O)=CC[C@H]1c1ccc(Cl)cc1,-5.82%,
Cc1ccc(C23CC4CC(CC(C(=O)NCC(=O)O)(C4)C2)C3)cc1,-8.94%,
CC1CC(C)(C)n2c(O)c(N=NC(N)=S)c3cccc1c32 (stereo unspecified),-23.2%,
COCCSc1nnc(NC(=O)c2cc(OC)c(OC)cc2[N+](=O)[O-])s1,-0.273%,
CCc1ccc(C(=O)COC(=O)c2ccco2)cc1,13.7%,
CCc1ccc2c(c1)cc(CN(C(=S)Nc1ccccc1Cl)C1CC1)c1nnnn12,-20.9%,
NC(=O)N1CCc2ccccc21,-7.26%,
CN(C)S(=O)(=O)N1CCN(c2ccc([N+](=O)[O-])cc2)CC1,-25.7%,
CC(=O)Nc1ccc(NC(=S)NC(=O)/C=C/c2ccccc2)cc1,-20.6%,

# Reference: PubChem BioAssay AID686978 (National Center for Advancing Translational Sciences (NCATS), 2013)
